Screens deposited in PubChem by Sanford-Burnham Center for Chemical Genomics.
TROY NFkB inh = inhibitors of TROY-dependent NF-kB signaling; Q293 LMP1-TROYcd NF-kB luciferase reporter, 4 h; inhibition, % at 10 µM; hit rate 0.98% among 360,000;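 active means compounds whose plate-normalised and pattern-corrected inhibition of the luciferase reporter signal at the single screening dose is 50% or more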
Peg3 promoter = Peg3 promoter activity inhibition. HeLa PEG-Prom luciferase reporter, luminescence, overnight. hit rate 1.7% among 360,000. inhibition, % at 20 µM. AID 588405;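 active means inhibition of at least 50% at 20 µM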
KKLEB tox = CF airway cell cytotoxicity counter-screen. KKLEB CF airway cells viability, ATPlite luminescence, overnight; active compounds read low; cells stimulated with P. aeruginosa culture filtrate. activity change (cytotoxicity), % at 5 µM. hit rate 0.36% among 360,000;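 active means corrected activity change at or below -50% at 5 µM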
CF NFkB block = cystic fibrosis NF-kB activation inhibition; KKLEB NF-kB-GFP reporter, PAF-induced, GFP fluorescence overnight; inhibition, % at 5 µM; hit rate 0.86% among 360,000;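 active means at least 50% inhibition at 5 µM, scaled per plate between neutral and stimulator controls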;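 further: PAF is a Pseudomonas aeruginosa culture filtrate used as stimulus; plate controls were PAF-stimulated DMSO wells for no effect and unstimulated DMSO wells for full effect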
HIF-2a inh = inhibitors of HIF-2a | AID 624352 | inhibition, % at 18.8 µM | hit rate 0.72% among 360,000 | 786-0 RCC cells HIF-2a reporter, luciferase luminescence, overnight;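 active means inhibition of the luminescence signal of 40% or more relative to plate controls, in a single-dose primary screen at 18.75 µM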
TWEAK Fn14 block = TWEAK-Fn14 signaling inhibition | TWEAK-stimulated Fn14 reporter cells, luciferase luminescence, 8 h | inhibition, % at 10 µM | hit rate 2% among 360,000; in the data active means inhibition above about 50%
Mdm2-MdmX confirm = Mdm2/MdmX (human) interaction inhibition, confirmed; inhibition, % at 8 µM; AID 504601; hit rate 99% among 740; SaOS-2 split-luciferase Mdm2/MdmX complementation, luminescence; shares compounds with HIF-2a inh;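 active means mean inhibition of the luminescence signal across two replicates at or above 26 percent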
Target sequence (O15151 whole entry, looked up): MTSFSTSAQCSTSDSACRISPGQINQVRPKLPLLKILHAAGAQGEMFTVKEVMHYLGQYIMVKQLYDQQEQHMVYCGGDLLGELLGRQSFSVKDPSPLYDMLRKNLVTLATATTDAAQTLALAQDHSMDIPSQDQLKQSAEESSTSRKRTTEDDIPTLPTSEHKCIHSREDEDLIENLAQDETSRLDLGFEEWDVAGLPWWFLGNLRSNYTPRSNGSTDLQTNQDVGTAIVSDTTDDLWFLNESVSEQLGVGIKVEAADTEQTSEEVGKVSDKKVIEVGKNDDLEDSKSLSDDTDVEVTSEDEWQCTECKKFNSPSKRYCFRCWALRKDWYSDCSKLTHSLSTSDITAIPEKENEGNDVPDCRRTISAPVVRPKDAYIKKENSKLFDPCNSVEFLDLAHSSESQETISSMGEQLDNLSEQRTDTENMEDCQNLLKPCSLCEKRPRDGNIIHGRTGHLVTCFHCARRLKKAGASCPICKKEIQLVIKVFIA
Target sequence (Q00987 whole entry, looked up): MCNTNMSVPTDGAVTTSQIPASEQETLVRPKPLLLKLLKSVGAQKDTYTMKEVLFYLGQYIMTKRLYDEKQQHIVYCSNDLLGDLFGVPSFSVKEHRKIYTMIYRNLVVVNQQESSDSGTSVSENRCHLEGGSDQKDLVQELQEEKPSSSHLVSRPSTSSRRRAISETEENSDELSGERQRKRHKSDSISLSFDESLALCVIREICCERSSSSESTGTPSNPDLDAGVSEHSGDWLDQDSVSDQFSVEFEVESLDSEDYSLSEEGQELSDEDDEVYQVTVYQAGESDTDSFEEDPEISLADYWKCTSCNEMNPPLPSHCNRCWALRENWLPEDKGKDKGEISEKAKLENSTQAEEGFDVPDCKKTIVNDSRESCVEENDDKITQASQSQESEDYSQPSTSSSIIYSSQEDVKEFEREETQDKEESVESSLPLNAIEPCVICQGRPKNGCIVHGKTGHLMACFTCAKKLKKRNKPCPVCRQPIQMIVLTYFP
HIF-2a inh conf = confirmation of HIF-2a inhibitors; shares compounds with HIF-2a inh; AID 651580; inhibition, % at 18.8 µM; 786-0 RCC cells, HIF-2a luciferase reporter luminescence, overnight; hit rate 56% among 1,800;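 active means mean inhibition across four replicates of at least 40 percent at the single tested concentration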
HIF-1a counter = counter-screen for HIF-2a inhibitors: HIF-1a inhibition in MiaPaCa-2 cells; shares compounds with HIF-2a inh; MiaPaCa-2 HIF-1a luciferase reporter, desferoxamine, overnight; inhibition, % at 18.8 µM; hit rate 72% among 1,800; AID 651589;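 active means mean inhibition of the reporter signal across four replicates at the single tested dose of 50% or more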
Active calls of the source: *. Sampled rows, rich in hits. Any-hit rate of the full collection: about 4%.

Results for COc1ccc(NC(=O)C(=O)NCC2CCCN2S(=O)(=O)c2ccc(C)cc2)cc1 (stereo not drawn) ?
TROY NFkB inh: 36; Peg3 promoter: -5; KKLEB tox: -19; CF NFkB block: 52*; HIF-2a inh: 42*; TWEAK Fn14 block: -9; HIF-2a inh conf: 33; HIF-1a counter: 49

Results for O=C(Nc1nc(-c2ccc(F)c(F)c2)cs1)c1ccc(OCC2CCCO2)cc1 (stereo not drawn) ?
TROY NFkB inh: 32; Peg3 promoter: 2; KKLEB tox: -30; CF NFkB block: 37; HIF-2a inh: -11; TWEAK Fn14 block: 34

How did Nc1nc(SCC(=O)Nc2ccc(S(N)(=O)=O)cc2)n[nH]1 do in these assays?
TROY NFkB inh: 9; Peg3 promoter: 6; KKLEB tox: 14; CF NFkB block: -8; HIF-2a inh: 16; TWEAK Fn14 block: 3

What do the screens show for `Cc1cc2nc(Sc3c([N+](=O)[O-])nc(C)n3Cc3ccccc3)[nH]c2cc1C`?
TROY NFkB inh: 32; Peg3 promoter: 33; KKLEB tox: -13; CF NFkB block: 44; HIF-2a inh: 53*; TWEAK Fn14 block: 84*; HIF-2a inh conf: 17; HIF-1a counter: 32

Results for CN1CCN(C(=S)NC(=O)c2cccc(S(=O)(=O)N(C)C)c2)CC1 ?
TROY NFkB inh: -22; Peg3 promoter: -2; KKLEB tox: 0; CF NFkB block: 1; HIF-2a inh: 21; TWEAK Fn14 block: 19

How did NC(=O)c1ccc(NC(=O)c2ccc(COc3ccccc3Br)cc2)cc1 do in these assays?
TROY NFkB inh: -41; Peg3 promoter: -90; KKLEB tox: 4; CF NFkB block: -24; HIF-2a inh: -79; TWEAK Fn14 block: -15

What do the screens show for `COc1ccc(C(=O)Nn2c(SCC(=O)N3CCC(C)CC3)nc3ccccc3c2=O)cc1`?
TROY NFkB inh: 81*; Peg3 promoter: 68*; KKLEB tox: 1; CF NFkB block: -8; HIF-2a inh: 51*; TWEAK Fn14 block: 97*; HIF-2a inh conf: 67*; HIF-1a counter: 78*

What do the screens show for `CCCCCCCCCCCCCCCC[n+]1ccc(C(N)=O)cc1`?
TROY NFkB inh: 16; Peg3 promoter: 98*; KKLEB tox: -69*; CF NFkB block: 63*; HIF-2a inh: 80*; TWEAK Fn14 block: -7; Mdm2-MdmX confirm: 100*; HIF-2a inh conf: 53*; HIF-1a counter: 100*

What do the screens show for `COc1ccc2cc1Oc1ccc(cc1)CC1c3c(cc(OC)c4c3Oc3cc5c(cc3O4)CCNC5C2)CCN1C` (stereo not drawn)?
TROY NFkB inh: 2; Peg3 promoter: 102*; KKLEB tox: -45; CF NFkB block: 44; HIF-2a inh: 54*; TWEAK Fn14 block: -66; HIF-2a inh conf: 3; HIF-1a counter: 106*

What do the screens show for `CCCCOC(=O)c1ccc(NC(=O)C(=O)CC(=O)c2ccc(OC)cc2)cc1`?
TROY NFkB inh: -30; Peg3 promoter: 23; KKLEB tox: -4; CF NFkB block: -4; HIF-2a inh: -22; TWEAK Fn14 block: 20

How did C=C(CN(C)C)C(=O)c1ccc(OC2OC(COC(C)=O)C(OC(C)=O)C(OC(C)=O)C2OC(C)=O)cc1 (stereo not drawn) do in these assays?
TROY NFkB inh: 16; Peg3 promoter: 100*; KKLEB tox: -28; CF NFkB block: 60*; HIF-2a inh: 89*; TWEAK Fn14 block: 15; HIF-2a inh conf: 96*; HIF-1a counter: 105*

What do the screens show for `CC(C)(C)c1ccc(Oc2ccc(NC(=O)c3ccccc3C(=O)O)cn2)cc1`?
TROY NFkB inh: 15; Peg3 promoter: 12; KKLEB tox: -12; CF NFkB block: 10; HIF-2a inh: 56*; TWEAK Fn14 block: 35; HIF-2a inh conf: 51*; HIF-1a counter: 35

How did O=C(NCCc1ccccc1)C(c1cccs1)N(C(=O)CCl)c1ccc(Cl)cc1 (stereo not drawn) do in these assays?
TROY NFkB inh: -22; Peg3 promoter: 109*; KKLEB tox: -89*; CF NFkB block: 105*; HIF-2a inh: 92*; TWEAK Fn14 block: 64*; Mdm2-MdmX confirm: 103*; HIF-2a inh conf: 97*; HIF-1a counter: 108*
